aSyn 5UTR act = Activators working through SNCA 5'UTR binding (MLPCN); alpha-synuclein 5'UTR reporter, activators screen; activity score, % (tested at 7.5 µM), hits read low; hit rate 7.1% among 300,000; AID 1814; in the data active means activity score below about -60%
Large screens that a line does not name were inactive. The list is a sample of the results.

Cc1ccc(NC(=O)Nc2cnccn2)cc1C	aSyn 5UTR act -68
CCN(CC)c1ccc2cc(C(N)=O)c(=O)oc2c1	aSyn 5UTR act -97.6
c1ccc(-n2ncc3c(NCc4cccs4)ncnc32)cc1	aSyn 5UTR act -161.6
COc1cccc(CNc2ncc(Br)cc2Br)c1O	aSyn 5UTR act -125
CC(C)c1ccc2c(c1)C(N1CCNCC1)Cc1ccc(F)cc1S2 (configuration not stated)	none
Cc1nc2c(ccc3c2ccc2nc(C)sc23)s1	aSyn 5UTR act -113
Cc1cc(Cl)ccc1NC(=S)Nc1ccccn1	aSyn 5UTR act -91
Cc1cc(C)cc(C(=O)O/N=C(\N)c2ccc(Br)cc2)c1	aSyn 5UTR act -83
CC(C)CN1C(=O)c2ccc(NC(=O)c3ccco3)cc2C1=O	aSyn 5UTR act -83.7
CCCN1CCC(=O)N([C@H](CSc2ccc(OC)cc2)c2ccccc2)CC1	aSyn 5UTR act -77
CC(=O)Nc1cccc(OCC(=O)Nc2ccccc2)c1	aSyn 5UTR act -114
Nc1nn2cc(-c3ccccc3)nc2c2ccccc12	aSyn 5UTR act -112.3
Cc1cccc(C(=O)Nc2sc(C)c(-c3ccccc3)c2C#N)c1	aSyn 5UTR act -259.6
NC1=NN=C(c2ccc3c(c2)OCCO3)CS1	none
CCCC1c2ccc(C)n2CCN1C(=O)Nc1ccccc1Cl (configuration not stated)	aSyn 5UTR act -120.3
O=C(c1cc(COc2cccc(C(F)(F)F)c2)on1)N1C[C@H]2CC[C@H]1C2	aSyn 5UTR act -116.9
O=c1cc(Cl)[nH]c(=O)n1CCNc1ncc(C(F)(F)F)cc1Cl	aSyn 5UTR act -106
CC(=O)Nc1nonc1NC(=O)c1ccc(C(C)(C)C)cc1	aSyn 5UTR act -153
Cc1cccn2c(=O)c(C(=O)NC3CCCCC3)c(O)nc12	aSyn 5UTR act -66
COc1cc(/C=N/NC(=S)Nc2cccc(C(=O)O)c2)ccc1O	none
Cc1ccc(C(=O)O/N=C(\N)c2ccccn2)cc1	none
N#CC(C#N)=Cc1c(N2CCN(c3ccccc3)CC2)nc2ccccn2c1=O	aSyn 5UTR act -72.1
Cc1ccccc1OCc1nc2ccccc2n1C	aSyn 5UTR act -170
Clc1ccc(-c2cc(CSc3cccc(Cl)c3)on2)cc1	aSyn 5UTR act -66.8
N#CC1=C(SCC(=O)c2ccccc2)NC2=C(C(=O)CCC2)C1c1ccco1 (configuration not stated)	aSyn 5UTR act -305
CC(C)C[C@@H](CSc1ccc(Br)cc1)N1CCN(C)CCC1=O	aSyn 5UTR act -141
CCn1c(SCc2nc3ccccc3s2)nnc1-c1ccccc1	aSyn 5UTR act -116.9
CCc1[nH]nc(C(=O)N/N=C/c2ccncc2)c1C	aSyn 5UTR act -70.3
O=C(CN1C(=O)c2ccccc2S1(=O)=O)c1ccc(OC(F)F)cc1	none
Cc1ccc(C2=CSC3=NNC4(CCCCC4)NN23)cc1	aSyn 5UTR act -126.0
Cc1cc(/C=N/Nc2ncnc(N)c2[N+](=O)[O-])c(C)n1-c1ccccc1	none
Cn1ncc(SCc2ccccc2)c(Cl)c1=O	aSyn 5UTR act -64
Cc1csc(Nc2ccccc2)[n+]1-c1ccccc1	aSyn 5UTR act -68.8
CCn1cnc2sc(C(=O)Oc3cccc(C)c3)c(C)c2c1=O	aSyn 5UTR act -66.6
CC(C)CC(=O)Nc1ccc(C(=O)NNC(=S)NC(=O)C2CCCCC2)cc1	none
CCS(=O)(=O)n1nc(-c2ccccc2)nc1NCc1ccco1	aSyn 5UTR act -70.7
Cc1ccc2nc(Nc3nc(CSc4nc5ccccc5s4)cc(=O)[nH]3)nc(C)c2c1	none
CCCn1c(=N)c(C(=O)NC2CCCC2)cc2c(=O)n3cccc(C)c3nc21	aSyn 5UTR act -67
O=S(=O)(c1ccc(NC(=S)NCc2cccnc2)cc1)N1CCCCC1	none
COc1ccc2cc3cc(C(=O)N4CC(C)CC(C)C4)oc3nc2c1 (configuration not stated)	aSyn 5UTR act -124.7
Cc1ccc(-c2nc(Nc3cccc(C)c3)sc2CC(=O)O)cc1	aSyn 5UTR act -143.3
NC(=O)N/N=C/c1ccc2cccc(OCc3ccccc3)c2n1	none
C/C(=N\NC(=O)c1nn(C)c(C)c1Br)c1ccc(NC(=O)c2ccc(C)s2)cc1	aSyn 5UTR act -149.3
COc1ccc(-c2nc3ccc(C)cn3c2NCc2ccc3c(c2)OCO3)cc1	aSyn 5UTR act -119
CN(C)CCN(C(=O)c1cc(Cl)sc1Cl)c1nc2ccc(F)cc2s1	aSyn 5UTR act -94
C/C(=N/N=C/c1ccccc1O)c1ccccc1O	aSyn 5UTR act -240
Cc1csc(NC(=O)CSc2ccccc2F)n1	aSyn 5UTR act -87.5
O=C(NCCC1=CCCCC1)NC12CC3CC(CC(C3)C1)C2	aSyn 5UTR act -118
Cc1cc(C)n2nc(C(=O)NCCc3ccccc3)nc2n1	aSyn 5UTR act -72
COc1cc(SC)ccc1C(=O)Nc1ccccc1	aSyn 5UTR act -184.1
OC1CCCCC1Sc1nc2ccccc2s1 (configuration not stated)	aSyn 5UTR act -88
CC(=O)Oc1ccc(C)cc1-n1nc2ccccc2n1	aSyn 5UTR act -211.9
O=C(CSc1nnc(-c2ccccn2)o1)Nc1cccc(Cl)c1	aSyn 5UTR act -194
COc1cc(/C=N/n2c(C)n[nH]c2=S)ccc1OCc1ccc(F)cc1	aSyn 5UTR act -114
COc1ccc(-c2nc3ccccn3c2C=O)cc1	aSyn 5UTR act -109.7

Screening results deposited in PubChem BioAssay by Broad Institute.
